From PubChem BioAssay AID1159580 (chemical genetic matrix, 2015)
In all, about 5,500 compounds went through this assay and about 2,000 (36%) were called active. Roughly 18% stayed inconclusive and do not appear here. No stated cut-off is given here; in the data, active means normalized growth mostly below about 0.91 (no sharp cut-off); inconclusive means no clear call, values can overlap the other calls; inactive means mostly above about 0.92. The list shows a part of the results.

Assay: chemical genetic growth profiling, strain panel (AID 1159580);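 further: tested at 20 µM; growth read once vehicle control cultures reached saturation at 30 °C; 1 = growth at the plate median or of vehicle wells; lower values mean less growth of the strain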
Details: growth OD
[1] = S. cerevisiae deletion strains, locus YAL013W, strain DEP1, hits give low values
[2] = S. cerevisiae deletion strains, locus YDR150W, strain NUM1, hits give low values
[3] = S. cerevisiae deletion strains, locus YJR075W, strain HOC1, hits give low values
[4] = S. cerevisiae deletion strains, locus YMR263W, strain SAP30, hits give low values
[5] = S. cerevisiae deletion strains, locus YNL153C, strain GIM3, hits give low values
[6] = S. cerevisiae deletion strains, locus YNL322C, strain KRE1, hits give low values
[7] = S. cerevisiae deletion strains, locus YPL055C, strain LGE1, hits give low values
[8] = S. cerevisiae deletion strains, locus YBR229C, strain ROT2, hits give low values
[9] = S. cerevisiae deletion strains, locus YDL101C, strain DUN1, hits give low values
[10] = S. cerevisiae deletion strains, locus YEL061C, strain CIN8, hits give low values
[11] = S. cerevisiae deletion strains, locus YHR030C, strain SLT2, hits give low values
[12] = S. cerevisiae deletion strains, locus YJR043C, strain POL32, hits give low values
[13] = S. cerevisiae deletion strains, locus YLR039C, strain RIC1, hits give low values
[14] = S. cerevisiae deletion strains, locus YLR262C, strain YPT6, hits give low values

Measured: normalized growth

NC(=O)CCC(N)C(=O)O (stereo not given)
inactive: [1] 1.02 | S. cerevisiae deletion strains, locus YAL040C, strain CLN3, hits give low values 0.998 | S. cerevisiae deletion strains, locus YCL061C, strain MRC1 (second series), hits give low values 1 | [2] 0.999 | S. cerevisiae deletion strains, locus YDR363W, strain ESC2, hits give low values 1.01 | S. cerevisiae deletion strains, locus YER002W, strain NOP16, hits give low values 1.02 | S. cerevisiae deletion strains, locus YGR229C, strain SMI1, hits give low values 1.04 | [3] 1.01 | [4] 0.997 | S. cerevisiae deletion strains, locus YNL128W, strain TEP1, hits give low values 0.987 | [5] 0.99 | S. cerevisiae deletion strains, locus YNL175C, strain NOP13, hits give low values 0.996 | S. cerevisiae deletion strains, locus YNL197C, strain WHI3, hits give low values 0.997 | S. cerevisiae deletion strains, locus YNL224C, strain SQS1, hits give low values 0.993 | [6] 1.01 | S. cerevisiae deletion strains, locus YOR083W, strain WHI5 (second series), hits give low values 1.01 | [7] 1.03

BrC12CC3CC(CC(C3)C1)C2
inactive: [1] 1 | [8] 1.02 | [9] 1.01 | [2] 0.961 | [10] 1.01 | S. cerevisiae deletion strains, locus YGR078C, strain PAC10, hits give low values 0.997 | [11] 1.05 | S. cerevisiae deletion strains, locus YHR087W, strain rtc3, hits give low values 0.971 | [12] 1.02 | [3] 1.03 | S. cerevisiae deletion strains, locus YKL190W, strain CNB1, hits give low values 1 | [13] 1.02 | S. cerevisiae deletion strains, locus YLR058C, strain SHM2 (second series), hits give low values 1.02 | S. cerevisiae deletion strains, locus YLR085C, strain ARP6, hits give low values 1.01 | [14] 1.02 | S. cerevisiae deletion strains, locus YML094W, strain GIM5, hits give low values 0.997 | S. cerevisiae deletion strains, locus YMR219W, strain ESC1, hits give low values 1 | [4] 0.975 | [5] 1.02 | S. cerevisiae deletion strains, locus YNL298W, strain CLA4 (second series), hits give low values 0.996 | [6] 1.01 | S. cerevisiae deletion strains, locus YNR030W, strain Alg12, hits give low values 0.999 | S. cerevisiae deletion strains, locus YOL006C, strain TOP1, hits give low values 1.01 | [7] 1.03 | S. cerevisiae deletion strains, locus YPL241C, strain CIN2, hits give low values 1 | S. cerevisiae deletion strains, locus YPR135W, strain CTF4, hits give low values 0.99

CC1CC2C(C(O)CC3(C)C2CCC3(O)C(=O)COC(=O)CCC(=O)O)C2(C)C=CC(=O)C=C12 (stereo not given)
inactive: S. cerevisiae deletion strains, locus YBR021W, strain FUR4, hits give low values 1.08 | [8] 1 | S. cerevisiae deletion strains, locus YCL029C, strain bik1, hits give low values 0.97 | S. cerevisiae deletion strains, locus YDL035C, strain GPR1, hits give low values 1.01 | S. cerevisiae deletion strains, locus YDL074C, strain BRE1, hits give low values 1.01 | [9] 1.01 | S. cerevisiae deletion strains, locus YDL185W, strain tfp1, hits give low values 0.959 | S. cerevisiae deletion strains, locus YDL192W, strain arf1, hits give low values 0.982 | S. cerevisiae deletion strains, locus YDR101C, strain arx1, hits give low values 0.993 | [2] 1 | S. cerevisiae deletion strains, locus YDR162C, strain NBP2, hits give low values 1.02 | S. cerevisiae deletion strains, locus YDR318W, strain mcm21, hits give low values 0.989 | S. cerevisiae deletion strains, locus YDR388W, hits give low values 0.997 | S. cerevisiae deletion strains, locus YDR502C, strain sam2, hits give low values 0.982 | [10] 1.01 | S. cerevisiae deletion strains, locus YER110C, hits give low values 0.977 | S. cerevisiae deletion strains, locus YER155C, strain BEM2, hits give low values 1.01 | S. cerevisiae deletion strains, locus YER167W, strain BCK2, hits give low values 1.01 | S. cerevisiae deletion strains, locus YGL078C, strain dbp3, hits give low values 0.984 | S. cerevisiae deletion strains, locus YGL086W, strain mad1, hits give low values 1 | S. cerevisiae deletion strains, locus YGL248W, strain PDE1, hits give low values 1.01 | S. cerevisiae deletion strains, locus YGR135W, strain pre9, hits give low values 0.982 | S. cerevisiae deletion strains, locus YGR252W, strain gcn5, hits give low values 0.992 | [11] 0.987 | S. cerevisiae deletion strains, locus YHR079C, strain IRE1 (second series), hits give low values 0.979 | S. cerevisiae deletion strains, locus YHR094C, strain hxt1, hits give low values 0.994 | S. cerevisiae deletion strains, locus YHR129C, strain ARP1, hits give low values 0.999 | S. cerevisiae deletion strains, locus YHR200W, strain rpn10, hits give low values 0.987 | S. cerevisiae deletion strains, locus YIL066C, strain RNR3, hits give low values 1.03 | S. cerevisiae deletion strains, locus YIL073C, strain SPO22, hits give low values 0.973 | S. cerevisiae deletion strains, locus YIL125W, strain kgd1, hits give low values 0.983 | S. cerevisiae deletion strains, locus YIR030C, strain dcg1, hits give low values 0.978 | S. cerevisiae deletion strains, locus YJL095W, strain BCK1, hits give low values 1.05 | S. cerevisiae deletion strains, locus YJL134W, strain LCB3, hits give low values 0.999 | S. cerevisiae deletion strains, locus YJL168C, strain set2, hits give low values 0.979 | S. cerevisiae deletion strains, locus YJL187C, strain SWE1 (second series), hits give low values 1.02 | [12] 1.04 | [3] 1 | S. cerevisiae deletion strains, locus YKL009W, strain mrt4, hits give low values 0.97 | S. cerevisiae deletion strains, locus YKL068W, hits give low values 0.968 | S. cerevisiae deletion strains, locus YKL085W, strain MDH1 (second series), hits give low values 0.994 | S. cerevisiae deletion strains, locus YKL085W, strain MDH1, hits give low values 0.994 | S. cerevisiae deletion strains, locus YKR001C, strain vps1, hits give low values 0.984 | [13] 1.03 | S. cerevisiae deletion strains, locus YLR058C, strain SHM2, hits give low values 0.999 | S. cerevisiae deletion strains, locus YLR102C, strain apc9, hits give low values 0.991 | [14] 0.98 | S. cerevisiae deletion strains, locus YLR268W, strain sec22, hits give low values 0.99 | S. cerevisiae deletion strains, locus YLR330W, strain CHS5, hits give low values 0.987 | S. cerevisiae deletion strains, locus YLR342W, strain FKS1 (second series), hits give low values 1.04 | S. cerevisiae deletion strains, locus YLR371W, strain rom2, hits give low values 0.979 | S. cerevisiae deletion strains, locus YLR418C, strain cdc73, hits give low values 1.02 | S. cerevisiae deletion strains, locus YML016C, strain PPZ1, hits give low values 1.01 | S. cerevisiae deletion strains, locus YML032C, strain rad52, hits give low values 1 | S. cerevisiae deletion strains, locus YML124C, strain tub3, hits give low values 0.987 | S. cerevisiae deletion strains, locus YMR078C, strain ctf18, hits give low values 0.979 | S. cerevisiae deletion strains, locus YMR223W, strain ubp8, hits give low values 0.981 | [4] 1.02 | S. cerevisiae deletion strains, locus YMR307W, strain GAS1, hits give low values 1.13 | S. cerevisiae deletion strains, locus YNL067W, strain RPL9B, hits give low values 1.03 | [5] 1.03 | S. cerevisiae deletion strains, locus YNL233W, strain BNI4, hits give low values 1.04 | S. cerevisiae deletion strains, locus YNL250W, strain rad50, hits give low values 0.966 | S. cerevisiae deletion strains, locus YNL271C, strain bni1, hits give low values 0.999 | S. cerevisiae deletion strains, locus YNL298W, strain CLA4, hits give low values 0.993 | S. cerevisiae deletion strains, locus YNL307C, strain MCK1, hits give low values 0.987 | [6] 1.01 | S. cerevisiae deletion strains, locus YNR052C, strain pop2, hits give low values 0.982 | S. cerevisiae deletion strains, locus YOL012C, strain htz1 0.933 | S. cerevisiae deletion strains, locus YOL147C, strain pex11, hits give low values 0.993 | S. cerevisiae deletion strains, locus YOR061W, strain CKA2, hits give low values 1 | S. cerevisiae deletion strains, locus YOR069W, strain VPS5, hits give low values 1 | S. cerevisiae deletion strains, locus YOR136W, strain idh2, hits give low values 0.99 | S. cerevisiae deletion strains, locus YOR144C, strain elg1, hits give low values 1 | S. cerevisiae deletion strains, locus YOR184W, strain ser1, hits give low values 1.01 | S. cerevisiae deletion strains, locus YOR316C, strain cot1, hits give low values 1 | S. cerevisiae deletion strains, locus YPR119W, strain clb2, hits give low values 0.986 | S. cerevisiae deletion strains, locus YPR141C, strain kar3, hits give low values 0.972 | S. cerevisiae deletion strains, locus YPR163C, strain tif3, hits give low values 0.985 | S. cerevisiae deletion strains, locus YPR167C, strain met16, hits give low values 0.969 | S. cerevisiae deletion strains, strain wtn01, hits give low values 0.995 | S. cerevisiae strains, strain wild type, hits give low values 1.01
